Among the data in the supplement of paper PMC13380429 are morphology score and SARS-CoV-2 infection rate values, retold here.

The test system of assay [1] is Vero E6 infected with SARS-CoV-2. Nature of the assay: morphology score (similarity to uninfected cells); higher = more like uninfected cells. The conditions noted are these: 24 h.
The test system is the same in assay [2]. Nature of the assay: SARS-CoV-2 infection rate relative to infected DMSO; higher = more infection, active = 60 or less. Particulars: 24 h.

As to `CC1(N2CCC(n3c([C@@H]4CCCNC4)nc4ccccc43)CC2)CCCCCCC1` (10 µM), the morphology score in assay [1] was 0.62. The SARS-CoV-2 infection rate in assay [2] is 22% (active).
In assay [1], `FC(F)(F)c1cccc(-c2noc(-c3cc(-c4ccccc4)c(C(F)(F)F)s3)n2)c1` (10 µM) registered a morphology score of -0.0447. The SARS-CoV-2 infection rate in assay [2] was 114% (inactive).
On to `C[C@H](Oc1cc(-c2cnn(C3CCNCC3)c2)cnc1N)c1c(Cl)ccc(F)c1Cl` [crizotinib-(S)] (10 µM), for which the morphology score in assay [1] was determined as 0.602. Besides, the SARS-CoV-2 infection rate in assay [2] was 23% (active).
The like results for `Cc1ccccc1-c1cc(N2CCN(C)CC2)ncc1N(C)C(=O)C(C)(C)c1cc(C(F)(F)F)cc(C(F)(F)F)c1` [netupitant] (10 µM) were, in that order, 0.112 and 94% (inactive).
The like results for `Cc1ccc(S(=O)(=O)/C=C/C#N)cc1` (0.833333 µM) were, in that order, 0.173 and 112% (inactive).
Compound `CN(NC(=O)CC(=O)NN(C)C(=S)c1ccccc1)C(=S)c1ccccc1` [elesclomol] (10 µM) registered a morphology score in assay [1] of 0.879. Also, the SARS-CoV-2 infection rate in assay [2] was 19.5% (active).
For `C[C@H](NC[C@H](O)CP(=O)(O)CC1CCCCC1)c1ccc(Cl)c(Cl)c1` (10 µM), the morphology score in assay [1] is -0.206. Further, in assay [2], the SARS-CoV-2 infection rate is 114% (inactive).
The corresponding values for `CC(C)(C)NCC(O)COc1cccc2[nH]c(=O)[nH]c12` (stereo not given) (10 µM) are 0.0723 and 103% (inactive).
Take `NC(=O)c1cn(Cc2c(F)cccc2F)nn1` [rufinamide] (10 µM): the morphology score in assay [1] stood at 0.218. Also, in assay [2], the SARS-CoV-2 infection rate is 102% (inactive).
The corresponding values for `COCCCC/C(=N\OCCN)c1ccc(C(F)(F)F)cc1` [fluvoxamine] (10 µM) are 0.0586 and 90% (inactive).
The corresponding values for `COc1cc(C)nc(-n2nc(C)cc2OC)n1` [epirizole] (10 µM) are 0.0529 and 111% (inactive).
Compound `CO/N=C(\C(=O)N[C@@H]1C(=O)N2C(C(=O)O)=C(CSc3nc(C)c(CC(=O)O)s3)CS[C@H]12)c1csc(N)n1` [cefodizime] (10 µM) had a morphology score in assay [1] of 0.129. Moreover, in assay [2], the SARS-CoV-2 infection rate was 101% (inactive).
The like results for `Cc1cc(C)cc(C(=O)NOCCCCCC(=O)NO)c1` (10 µM) were, in that order, -0.485 and 124% (inactive).
The compound `COc1ccc(N2CCOCC2)c2sc(NC(=O)N3CCC(C)(O)CC3)nc12` [tozadenant] (10 µM) displayed a morphology score in assay [1] of 0.275. Further, the SARS-CoV-2 infection rate in assay [2] was 97% (inactive).
On to `Cc1ccccc1C(OCCN(C)C)c1ccccc1` (stereo not given) [orphenadrine] (10 µM), for which, in assay [1], the morphology score worked out at 0.316. Besides, the SARS-CoV-2 infection rate in assay [2] is 87% (inactive).
Regarding `CCCOC(=O)c1ccccc1` [propyl-benzoate] (10 µM), in assay [1], the morphology score came out at 0.105. Moreover, the SARS-CoV-2 infection rate in assay [2] was 90% (inactive).
`CCCC(C)NC(=O)c1ccc(Cl)c(Cl)c1` (stereo not given) (10 µM) showed a morphology score in assay [1] of -0.46. In assay [2], the SARS-CoV-2 infection rate was 119% (inactive).
Compound `CC(C)(C)c1[nH]cnc1/C=c1\[nH]c(=O)/c(=C/c2ccccc2)[nH]c1=O` [plinabulin] (0.833333 µM) returned a morphology score in assay [1] of -0.0585. For the same compound, the SARS-CoV-2 infection rate in assay [2] is 112% (inactive).
Take `CCC1(CC)C(=O)C=CNC1=O` [pyrithyldione] (10 µM): in assay [1], the morphology score was -0.0471. Moreover, the SARS-CoV-2 infection rate in assay [2] is 107% (inactive).
The like results for `C[C@@]12C[C@@]3(O)O[C@@H](O1)[C@]1(COC(=O)c4ccccc4)[C@H]3C[C@@]12O[C@@H]1O[C@H](CO)[C@@H](O)[C@H](O)[C@H]1O` [paeoniflorin] (10 µM) were, in that order, 0.192 and 92.5% (inactive).
The corresponding values for `CN1CCN(c2nc3ccccc3nc2Cl)CC1` (10 µM) are 0.162 and 102% (inactive).
The like results for `COC(=O)Nc1nc2cc(Sc3ccccc3)ccc2[nH]1` [fenbendazole] (0.833333 µM) were, in that order, 0.126 and 106% (inactive).
The compound `CC[C@H]1OC(=O)C[C@@H](O)[C@H](C)[C@@H](O[C@@H]2O[C@H](C)[C@@H](O[C@H]3C[C@@](C)(O)[C@@H](O)[C@H](C)O3)[C@H](N(C)C)[C@H]2O)[C@@H](CC=O)C[C@@H](C)C(=O)/C=C/C(C)=C/[C@@H]1CO[C@@H]1O[C@H](C)[C@@H](O)[C@@H](OC)[C@H]1OC` (0.833333 µM) registered a morphology score in assay [1] of -0.000376. The SARS-CoV-2 infection rate in assay [2] is 81% (inactive).
On to `O=C(O)C1CN(Cc2ccc(-c3nc4cc(Cc5ccccc5F)ccc4s3)c(F)c2)C1` (10 µM), for which, in assay [1], the morphology score was -0.0698. For the same compound, the SARS-CoV-2 infection rate in assay [2] was 113% (inactive).
The compound `c1ccc(CC2=NCCN2)cc1` [tolazoline] (10 µM) registered a morphology score in assay [1] of 0.146. The SARS-CoV-2 infection rate in assay [2] is 99.5% (inactive).
The corresponding values for `CCC(=O)NC[C@@H]1C[C@H]1c1cccc2c1CCO2` [tasimelteon] (10 µM) are 0.169 and 98.5% (inactive).
The like results for `COc1ccc(-c2ccc(=N)n(CCCC(=O)O)n2)cc1` [gabazine] (10 µM) were, in that order, -0.176 and 103% (inactive).
In assay [1], `Cc1c(S(=O)(=O)O)oc2c1C(=O)C(=O)c1c-2ccc2c1CCCC2(C)C` [sodium-tanshinone-II-A-sulfonate] (10 µM) gave a morphology score of 0.0001. For the same compound, in assay [2], the SARS-CoV-2 infection rate is 110% (inactive).
`CCOC(=O)C1=CCCC[C@H]1S(=O)(=O)Nc1ccc(F)cc1Cl` [resatorvid] (10 µM) came in with a morphology score in assay [1] of 0.0683. Besides, in assay [2], the SARS-CoV-2 infection rate is 99.5% (inactive).
The corresponding values for `O=c1ccc2cc(O[C@@H]3O[C@H](CO)[C@@H](O)[C@H](O)[C@H]3O)c(O)cc2o1` [esculin] (10 µM) are 0.15 and 111% (inactive).
